This is an account of results in PubChem BioAssay.

In this assay the target is Tumor necrosis factor receptor superfamily member 10B (Homo sapiens) (UniProt O14763). Put plainly: viability loss of caspase-8 NB7 cells with TRAIL – with/without TRAIL, luminescence panel, confirmation (AID 651596). As to conditions: NB7 neuroblastoma + caspase-8, TRAIL sensitization, NB7 Caspase-8, with TRAIL, mean of runs, at 10 µM, stronger effect = higher value.
Chain of Tumor necrosis factor receptor superfamily member 10B (Homo sapiens) (O14763 whole entry, looked up): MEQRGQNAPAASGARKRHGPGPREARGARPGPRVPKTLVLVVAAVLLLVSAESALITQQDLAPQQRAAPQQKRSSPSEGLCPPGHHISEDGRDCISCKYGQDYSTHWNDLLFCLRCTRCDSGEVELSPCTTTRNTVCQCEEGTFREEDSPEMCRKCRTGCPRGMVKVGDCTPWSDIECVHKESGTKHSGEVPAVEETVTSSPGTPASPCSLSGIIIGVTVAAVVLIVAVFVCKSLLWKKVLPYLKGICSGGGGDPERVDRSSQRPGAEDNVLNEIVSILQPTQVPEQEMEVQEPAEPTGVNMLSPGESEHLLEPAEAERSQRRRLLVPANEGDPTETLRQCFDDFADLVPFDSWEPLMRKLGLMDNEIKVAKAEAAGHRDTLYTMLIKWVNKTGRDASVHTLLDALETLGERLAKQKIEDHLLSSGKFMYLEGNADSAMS
Regarding `Cc1ccc(C(=O)COC(=O)c2ccc3c(c2)C(=O)N(c2cccc4ncccc24)C3=O)cc1`, the activity amounted to 54.7%. Regarding `Cc1ccn2cc(-c3cccc(NC(=O)CCC(=O)O)c3)nc2c1`, the activity worked out at 70.5%. To `CCN1CCN(CCCNC(=O)c2ccc3c(c2)NC(=O)/C(=C\c2cccc(C)c2)S3)CC1` belongs 41.4%; to `CN(C(=O)c1ccc(NC(=O)Cc2cccc(NC(=O)C3CCCN(S(=O)(=O)c4cccc([N+](=O)[O-])c4)C3)c2)cc1)C1CC1` (stereo not given), 56.3%. For `CN1C(=O)c2ccccc2C(C(=O)NCCCN2CCCC2)C1c1c[nH]c2ccccc12` (stereo not given), the activity came out at 45.5%. To `Nc1ccc(-c2nc3ncccc3o2)c(Cl)c1` belongs 43.9%; to `CCc1nnc(NC(=O)CSc2nc3c(cc2C#N)CCC3)s1`, 73.7%.

`Cc1cc(C)c(C)c(S(=O)(=O)N2CCN(c3ncnc4ccccc34)CC2)c1C`: the activity was determined as 40.2%. Take `Cc1ccc(C(=O)Nc2ccc(C)c(S(=O)(=O)N(C)C)c2)s1`: the activity stood at 52.5%. The value for `Cc1c(C)c2ccc(OCC(=O)Nc3nccs3)cc2oc1=O` was 58.4%; that for `CCOc1cccc2sc(N(CCCN(C)C)C(=O)c3ccc(S(=O)(=O)N4CCc5ccccc5C4)cc3)nc12` was 55.9%. Turning to `O=C(N/N=C/c1ccc[nH]1)c1ccc(COc2cccc3cccnc23)cc1`, the activity turned out to be 71.5%. Regarding `CC(C)N1CCc2c(sc(NC(=O)c3ccc([N+](=O)[O-])o3)c2C(N)=O)C1`, the activity was -2.23%. In the case of `COc1ccc(/C=C2\Oc3ccccc3C2=O)cc1`, the activity is 76.7%.

For the molecule `C/C(=N/NC(=O)c1ccccn1)c1ccco1`, the activity worked out at 35.1%. The value for `Cn1nccc1C(=O)Oc1cccc(/C=N/NC(=O)c2ccccc2O)c1` was 44.5%.

As to `CCOC(=O)c1nn(-c2ccc3c(c2)CCN3C(C)=O)cc1O`, the activity was 47%. The value for `COc1cccc(C(=O)Oc2c(CN3CCOCC3)cc(Cl)c3cccnc23)c1` was 49%; that for `CCc1ccc(NC(=O)c2cnn3ccccc23)cc1` was 59.4%. As to `Cc1cc(Br)c(OCc2ccc(C(=O)N/N=C/c3ccc[nH]3)cc2)c(Br)c1`, the activity came out at 72.8%.

Take `CCCCOc1ccc(-c2nc(=S)[nH][nH]2)cc1`: the activity amounted to 67.1%. To `CCc1ccc(C(=O)Cn2ncc(Cl)c(Cl)c2=O)cc1` belongs 99.2%; to `C(=N\NC1=Nc2cccc3cccc1c23)/c1ccccn1`, 50.6%. Turning to `Cc1ccc(C(C)C)c(OCC(=O)Nc2ccc3c(c2)nc(CCN2CCCCC2)n3C)c1`, the activity amounted to 7.92%.

As to `CCOC(=O)N1CCN(C(=O)CSCC(=O)Nc2nc(-c3ccc(-c4ccccc4)cc3)cs2)CC1`, the activity stood at 66.9%. On to `COCCN(C(=O)COC(=O)c1c(NC(C)=O)sc(C)c1C)c1c(N)n(Cc2ccccc2)c(=O)[nH]c1=O`, for which the activity came to 58.8%. To `NC(=O)c1ccccc1N/C=C/C(=O)c1ccccc1` belongs 73.4%. The value for `COc1ccc(OC)c(S(=O)(=O)Nc2ccc(-c3ccc4nncn4n3)cc2)c1` was 57.5%. Consider `COc1ccc(C(=O)Nc2ccccc2C(N)=O)cc1`, for which the activity stood at 56.5%.

For the molecule `Cc1cccc(C(=O)Nc2ccc(C(=O)Nc3ccc(O)cc3)cc2)c1`, the activity was 79.9%. For `CCN1CCN(CCNC(=O)c2ccc3c(c2)N(Cc2ccc(F)cc2)C(=O)/C(=C/c2ccccc2)S3)CC1`, the activity is 53.4%. `O=[N+]([O-])c1ccc(Sc2ccncn2)c([N+](=O)[O-])c1`: the activity turned out to be 16.8%. Take `O=C(Nc1cccc(-c2ccc(N3CCCCC3)nn2)c1)C(F)(F)F`: the activity came to 95.2%.

In the case of `Cc1nc2ccc(-c3nc4cc(N)ccc4o3)cc2[nH]1`, the activity came out at 59.7%. To `C[C@H](CO)N1C[C@H](C)[C@@H](CN(C)C(=O)NC2CCCCC2)Oc2c(NS(=O)(=O)c3ccccc3)cccc2C1=O` belongs -8.07%; to `C(=N\Nc1nncc2ccccc12)/c1ccccc1`, 88.2%; to `CC(=C/c1ccccc1)/C=N/NC(=O)c1ccccn1`, 87.2%.

With `O=c1cc(-c2c(F)c(F)c(F)c(F)c2F)oc2ccccc12`, the activity was 98.1%.

With `S=c1nc[nH]c2c1ncn2C1CCCO1` (stereo not given), the activity is 17.8%. To `COc1ccc(-c2cc(C(=O)N3CCOCC3)no2)cc1` belongs 50.8%.
